Screens: PubChem BioAssay, National Center for Advancing Translational Sciences (NCATS)
TDP1 cell CPT: DT40-hTDP1 cell growth loss with CPT; chicken DT40 Tdp1-/-;hTDP1 cells + 20 nM CPT, ATP luminescence, 48 h; Potency, µM (doses to about 46.2 µM), usual class: inhibitors; 420,000 compounds, 12% hits; AID 686979; further: nearly all actives have a fitted effect of over 55% in size
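Chicken DT40 Tdp1-/- cells complemented with human TDP1, 400 cells/well, exposed to compounds plus 20 nM camptothecin for at least 48 h at 37 C; viability read as ATP content by CellTiter-Glo luminescence.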
IL1B secr inh: inhibitors of inflammasome signaling (IL-1 beta secretion). THP-1 LPS/ATP IL-1B secretion, AlphaLISA, 16 h; hits give low values. activity change, % at 57.5 µM. 360,000 compounds, 4.7% hits; in the data active means activity change below about -50%; inconclusive means mostly about -30% to -49%
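THP-1 cells pretreated 1 hr with compounds (up to 57.5 uM final), then stimulated with LPS (250 ng/mL final) plus ATP (1.25 mM final); secreted IL-1B measured by AlphaLISA after 16 hr, decreased signal indicating inhibition.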
HT1080-NT tox: kills 2HG-producing HT-1080-NT fibrosarcoma cells. HT-1080-NT fibrosarcoma viability, CellTiter-Glo ATP luminescence, 48 h. Potency, µM (highest dose often 46.1 µM), hits mostly cytotoxic. 360,000 compounds, 1.6% hits. AID 686970;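 further: NT is the 2HG producing partner of a matched IDH1 knockdown line; nearly all actives have a fitted effect of over 55% in size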
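Luminescent CellTiter-Glo readout after 48 hours of compound exposure at 37 degrees C defined viability of HT-1080-NT cells. Activity was normalized to DMSO wells and cell-free media wells; concentration-response curves were fitted and assigned curve classes.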
TDP1 cell noCPT: qHTS for Inhibitors of human tyrosyl-DNA phosphodiesterase 1 (TDP1): qHTS in cells in absence of CPT | DT40 Tdp1-/- hTDP1 cells, no CPT, ATP luminescence, 48 h | 420,000 compounds, 15% hits | Potency, µM (doses to about 46.2 µM), actives largely listed as inhibitors; further: nearly all actives have a fitted effect of over 55% in size
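Readout: luminescence from CellTiter-Glo after 30 min in the dark at RT. Cells: DT40 Tdp1-/- with stable hTDP1, 400/well. Exposure: compounds alone, ≥48 hr, 37 °C.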
HT1080 IDH1KD tx: HT-1080 IDH1 knockdown cell toxicity (counter line); HT-1080 IDH1 knockdown viability, ATP luminescence, 48 h; Potency, µM (doses to about 46.1 µM), hits mostly cytotoxic; 360,000 compounds, 2% hits; AID 686971
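After a 2 h attachment period, IDH1KD HT-1080 cells took pin-transferred compound for 48 h at 37 °C; ATP-based luminescence after 10 min room-temperature reagent incubation reported viability.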
Each line names hits and unclear results; the compound was inactive in the other large screens. Rows were chosen to be rich in hits. Some 19% of all compounds tested hit in one or more screens of this group. Unless noted, the call rests on the fitted dose curve; in most records, active means well fitted curve in the direction sought with a large enough effect; inconclusive means small, poorly fitted or top-dose-only effect, or another doubt; inactive means no such curve, though single readings can be large; an effect the other way counts as inactive or inconclusive.

CCC1CN(C(=O)N2CCC(C(=O)NCc3ccco3)CC2)c2ccccc2O1 (configuration not stated)	TDP1 cell CPT inconclusive, TDP1 cell noCPT inconclusive
CSc1ncccc1C(=O)NC(C)C1CC2CCC1C2 (configuration not stated)	none
Cc1cccc(NC(=O)CSc2nnc(-c3ccco3)c(-c3ccco3)n2)c1	TDP1 cell CPT inconclusive, IL1B secr inh -94, TDP1 cell noCPT 18µM
Cc1cc(C)n(-c2ccc(C(=O)N3CCN(S(=O)(=O)c4ccc(Cl)cc4)CC3)cc2)n1	TDP1 cell CPT inconclusive
O=C1NC[C@@H](CCCCN2C[C@H](Cc3ccccc3)N(CCc3ccccc3)C(=O)C2=O)N(CCc2ccccc2)C1=O	HT1080 IDH1KD tx inconclusive
CCOC(=O)C1=C(C)N(CCCC(=O)O)C(=O)NC1c1ccc([N+](=O)[O-])cc1 (configuration not stated)	none
COc1cccc2cc(-c3nnc(-c4ccccc4)o3)c(=O)oc12	IL1B secr inh inconclusive
CCCCC(=O)NC(c1ccc(C(C)C)cc1)c1ccc2cccnc2c1O (configuration not stated)	TDP1 cell CPT 5.8µM, HT1080-NT tox inconclusive, TDP1 cell noCPT 3.26µM, HT1080 IDH1KD tx inconclusive
CC(C)CCN(C(=O)CCCSc1nc2ccccc2[nH]1)c1c(N)n(Cc2ccccc2)c(=O)[nH]c1=O	IL1B secr inh -97
Cc1ccc(NS(=O)(=O)c2ccc(C(=O)NCCCN3CCCC3=O)cc2)cc1	TDP1 cell CPT inconclusive, TDP1 cell noCPT inconclusive
COc1cccc(CNC(=O)c2ccc(NC(=O)CC3SC(N4CCCC4)=NC3=O)cc2)c1 (configuration not stated)	none
CCOC(=O)c1ccc(NC(=O)Nc2ccc3snnc3c2)cc1	TDP1 cell CPT inconclusive, TDP1 cell noCPT 2.91µM (no result: IL1B secr inh, HT1080-NT tox, HT1080 IDH1KD tx)
COc1ccc(-c2csc(NC(=O)c3ccc(OCC(=O)N4CCOCC4)c(OC)c3)n2)cc1	TDP1 cell CPT 7.31µM, IL1B secr inh -79.4, TDP1 cell noCPT 10.3µM
Cc1ccc(C(=O)OCC(=O)NC(C)c2ccccc2)cc1C (configuration not stated)	none
Cc1nc(SCc2ccc(OCCC(C)C)cc2)n[nH]1	TDP1 cell CPT 15µM, TDP1 cell noCPT inconclusive
COc1ccc(S(=O)(=O)N2CCCC(C(=O)Nc3ccc4c(c3)OCCO4)C2)cc1 (configuration not stated)	TDP1 cell CPT 20.6µM, IL1B secr inh inconclusive, TDP1 cell noCPT inconclusive
Cc1cccc2c(C(=O)N3CCCCC3)cc(-c3ccccc3)nc12	TDP1 cell CPT inconclusive, TDP1 cell noCPT inconclusive
O=C(NCC1CCCO1)c1ccc2c(c1)N(Cc1ccccc1)CCS2 (configuration not stated)	TDP1 cell CPT inconclusive
CCOc1ccc(CCNC(=O)c2ccc(CSCc3ccccc3C)o2)cc1OCC	TDP1 cell CPT 16µM, TDP1 cell noCPT 16µM (no result: IL1B secr inh, HT1080-NT tox, HT1080 IDH1KD tx)
O=C(N/N=C/c1ccc2c(c1)OCO2)c1ccc2ccccc2n1	HT1080 IDH1KD tx inconclusive
Cn1ncc([N+](=O)[O-])c1C(=O)Nc1ccccc1C#N	none
CC(C)C[C@@H](CN)NC(=O)c1nc[nH]c1C(=O)N[C@@H](CC(C)C)C(=O)CNC[C@H](C)NC(=O)c1nc[nH]c1C(=O)N[C@@H](C)C(=O)O	none
O=C(NCCc1ccc(Cl)cc1)Nc1ccc(F)cc1	TDP1 cell CPT inconclusive, TDP1 cell noCPT inconclusive
CC1(C)Cc2c(sc(NC(=O)COc3ccccc3)c2C#N)C(C)(C)N1	TDP1 cell CPT inconclusive
CCC1CN(C(=O)N2CCC(C(=O)NCc3cccs3)CC2)c2ccccc2O1 (configuration not stated)	TDP1 cell CPT 21µM, TDP1 cell noCPT 21µM (no result: IL1B secr inh, HT1080-NT tox, HT1080 IDH1KD tx)
COc1ccc(CCn2c(-c3ccco3)nc3nc4ccccc4nc32)cc1	TDP1 cell CPT 16µM, TDP1 cell noCPT 10µM
CC(=O)Cc1cc(O)c2ccccc2c1OC(=O)c1ccccc1	TDP1 cell CPT inconclusive, HT1080-NT tox inconclusive, TDP1 cell noCPT 14.6µM, HT1080 IDH1KD tx inconclusive
CCOc1cccc(/C=C/c2ccc3cccc(O)c3n2)c1OC	TDP1 cell CPT 21µM, HT1080-NT tox inconclusive, TDP1 cell noCPT 18µM, HT1080 IDH1KD tx inconclusive
COc1ccc(-c2n[nH]c(=S)n2/N=C/C=C\c2ccccc2OC)cc1	TDP1 cell CPT 23µM, TDP1 cell noCPT 10µM
Cc1ccc(Nc2cc(C)nc3ccccc23)c(C)c1	TDP1 cell CPT 11.6µM, IL1B secr inh -94.5, HT1080-NT tox inconclusive, TDP1 cell noCPT 11.6µM, HT1080 IDH1KD tx inconclusive
